Rows were chosen to be rich in hits. Some 0.98% of all compounds tested hit in one or more screens of this group.
LANA-H2A inh – blocks KSHV LANA binding to histone H2A/H2B; Q9QR71; cell-free LANA-H2A/H2B peptide, fluorescence polarization; inhibition, % (concentration not given with the values); actives 0.6% (n = 320,000); AID 2629; in the data active = inhibition mostly above about 10%, no sharp cut-off; inactive = mostly below about 6.7%
Keap1-Nrf2 PPI – inhibitors of human Keap1-Nrf2 protein-protein interaction | actives 0.15% (n = 340,000) | inhibition, % at 9.4 µM | Q14145 | Keap1 Kelch-Nrf2 peptide fluorescence polarization, 1536-well; in the data active = inhibition above about 12%; inconclusive = no clear call, values can overlap the other calls; inactive = below about 7.3%;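 also: human Keap1 Kelch domain with fluorescein labeled Nrf2 9mer peptide probe; 0% = neutral control wells and 100% = peptide positive control; higher means more block of Keap1 binding to Nrf2 peptide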
RTF Ca sens inh – cardiac RTF calcium desensitization. actives 0.12% (n = 340,000). IANBD-labeled cardiac RTF, Ca2+ fluorescence. inhibition, % at 7.15 µM;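 active = inhibition above the mean inhibition of all tested compounds plus 3 SD, cut at about 17% in these data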;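 also: assay run at fixed EC70 calcium of 1.6 mM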
LANA DNA inh – KSHV C-LANA DNA binding inhibition. MBP-C-LANA/FAM-LBS DNA binding, fluorescence polarization. inhibition, % at 9 µM. actives 0.078% (n = 340,000). AID 504423;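 active = highest replicate inhibition at or above 60% at 9 µM, even if other replicates fall short; inactive = all replicates below 60% inhibition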;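 also: 0% = neutral control wells and 100% = 4 µM acridine orange control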
cardiac RTF act – cardiac RTF calcium sensitization. IANBD-labeled TnC RTF fluorescence at EC20 calcium; 0% EC20 calcium, 100% full calcium. activation, % at 7.2 µM. actives 0.24% (n = 340,000). P19429+P45379;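 active = activation above the mean over all tested compounds plus 3 SD, cut at about 30% in these data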;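 also: rise in fluorescence read as greater calcium sensitivity of cardiac thin filaments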
* = called active by the depositor; i = inactive; u = inconclusive; x = no result given; + = active, no number.

SMILES	LANA-H2A inh	Keap1-Nrf2 PPI	RTF Ca sens inh	LANA DNA inh	cardiac RTF act
O=C(COc1ccccc1)N1CCCCCCC1	7.7	4.3	1.1	0.6	-1.8
CC(O)[C@H]1CC[C@H]2[C@@H]3CC[C@H]4C[C@H](O)CC[C@]4(C)[C@H]3[C@H](O)C[C@]12C (some centres not stated)	1.4	-2.2	-4.1	-1.0	-2.8
COc1ccccc1NC(=O)/C(=C\c1cccs1)NC(=O)c1ccco1	+	-3.1	-0.2	0.4	1.2
CCN1/C(=C\C(=S)Nc2ccccc2)Sc2ccccc21	-2.7	-8.5	-2.8	1.5	1.4
O=C(CCn1cccn1)Nc1ccc2c(c1)OCO2	14.9*	-2.8	-12.3	1.0	-1.5
CC1CCC2(CC1)NC(=S)N(C(C)(C)C)N2 (configuration not stated)	9.3	-0.9	x	0.4	x
CCOC(=O)C1CCCN(C2=NC(=O)/C(=C/c3ccc(N(C)C)cc3)S2)C1 (configuration not stated)	8.7	-110.0	-90.5	-36.0	65.3*
CN1CCN(CCNC(=O)Nc2ccccc2C(F)(F)F)CC1	17.5*	-4.5	7.9	-0.7	-3.0
COc1ccccc1-c1ccc(=O)n(CC(=O)NCc2ccco2)n1	36.9*	1.2	-0.6	-0.5	1.0
O=C(Cn1cc(C(F)(F)F)ccc1=O)Nc1cccc(S(=O)(=O)N2CCOCC2)c1	22.3*	7.0	-8.1	0.2	8.1
COc1cc2c(cc1OC)C(C)=NC1(CCCCC1)C2	8.0*	-4.1	-13.1	0.0	0.2
Cn1ncc([N+](=O)[O-])c1C(=O)Nc1ccccc1Cl	13.1*	-5.4	-8.6	-0.7	1.8
COc1ccc(S(=O)(=O)N2CCC(C(=O)NCCC3=CCCCC3)CC2)cc1C	34.2*	-7.0	3.2	2.0	4.7
N#C/C(=C/c1ccc(N2CCOCC2)o1)C(=O)Nc1ccccc1	x	-29.5	-177.5	-10.2	132.2*
CN1CCN(CC(=O)Nc2ccccc2C(F)(F)F)CC1	3.5	-5.4	-1.0	-0.5	0.6
CS(=O)(=O)N(CC(=O)NCCSc1ccc(Cl)cc1)c1ccc2c(c1)OCO2	19.2*	0.4	-1.0	1.1	6.5
COc1ccc(CC(=O)OCC(=O)NC2CCCCCC2)cc1OC	x	4.0	1.0	-1.1	0.1
O=C(O)C1Nc2c(C(=O)N3CCOCC3)cccc2C2C=CCC12 (configuration not stated)	0.0	-0.4	12.6	71.5*	-10.5
Cc1nc(N[C@@H](Cc2c[nH]c3ccccc23)C(=O)O)c2oc3ccccc3c2n1	18.5*	x	x	x	x
COC(=O)[C@H](CO)N1C(=O)[C@@H]2[C@H](C1=O)C1C=C[C@H]2C1	x	-1.1	-4.7	1.0	-4.4
O=C(c1ccccc1)c1cc2ccc(O)cc2oc1=O	41.4*	-2.3	-7.2	0.4	0.7
CCN(CC)CCCOc1nc(C)nc2c1oc1ccccc12	x	-0.6	35.6*	-1.8	-2.3
CC(OC(=O)c1c2c(nc3ccccc13)/C(=C\c1ccc3c(c1)OCO3)CCC2)C(=O)Nc1ccc(S(N)(=O)=O)cc1 (configuration not stated)	x	-3.2	i	9.5	114.9*
CCOc1ccc(-c2c(C#N)c(N)nc3sc(C(=O)c4ccccc4)c(N)c23)cc1	11.0*	-1.4	-8.8	3.6	1.1
COc1ccc(CCNC(=O)c2ccc3c(c2)NC(=O)C(CSCc2cc(C)ccc2C)N3)cc1OC (configuration not stated)	-5.3	x	x	x	x
SMILES	LANA-H2A inh	Keap1-Nrf2 PPI	RTF Ca sens inh	LANA DNA inh	cardiac RTF act
O=C1c2cccc3c([N+](=O)[O-])ccc(c23)C(=O)N1O	0.6	19.9*	-8.3	2.9	7.4
Cc1c(Cc2ccccc2)sc(/N=C/c2c(O)ccc3ccccc23)c1C(N)=O	-4.0	-8.4	-39.6	0.7	-4.7
COc1cccc(CNC(=O)c2ccc(NC(=O)CC3SC(N4CCCC4)=NC3=O)cc2)c1 (configuration not stated)	39.2*	-10.2	-10.2	1.6	-0.2
O=C1c2ccccc2NC(c2ccc(Br)s2)N1O (configuration not stated)	-2.9	x	x	x	x
CCn1c2ccccc2c2cc(NC(=O)c3coc(=O)c(Br)c3)ccc21	19.7*	x	x	x	x
Fc1ccc(CN2CC[C@H]3C=CCc4cccc(c43)C2)cc1	-0.5	-5.4	-10.9	1.8	15.8
COc1cc(C(=O)Nc2nnc(CC(=O)N3CCOCC3)s2)cc(OC)c1OC	16.6*	-1.1	-0.9	0.0	1.4
CN(CCOC(=O)/C=C/c1ccccc1)C(C)(C)C	0.7	-0.3	-0.6	0.2	-4.2
COc1cc(/C=C2\CCCc3c2nc2ccccc2c3C(=O)O)cc(Br)c1O	-2.5	-0.9	-4.6	0.2	-4.7
Cc1ccc(S(=O)(=O)N2CCCCC2)cc1NS(=O)(=O)c1ccc(Cl)c(C(=O)O)c1	x	-1.0	-4.5	-1.6	2.0
Cc1cc(OCC(=O)OCC(=O)N(C)Cc2ccccc2C)ccc1Cl	-1.7	-2.7	-5.3	-0.4	-5.1
CN(C)c1ccc(/C=C2\N=C(C(C)(C)C)OC2=O)cc1	1.8	2.7	-13.9	7.4	29.9*
O=C(C[C@H]1C/C=C\CC[C@H](Cc2ccc(F)cc2)C(=O)O[C@H](c2ccccc2)CNC1=O)N[C@H](CO)Cc1ccccc1	+	2.9	6.2	0.4	-12.9
Cc1[nH]c(-c2ccco2)nc1C(=O)O	15.3*	-1.7	2.0	1.1	-6.8
COc1cc(/C=N/O)c(Br)cc1OCC(=O)Nc1ccccc1C	16.6*	-3.5	9.1	-0.9	-1.1
Fc1ccc(C2=CC(c3cccs3)n3nnnc3N2)cc1 (configuration not stated)	-0.3	0.7	-4.9	8.8	3.4
COc1ccc(C2=CCC3CCCCN3C2)cc1OC (configuration not stated)	11.4	-3.9	8.6	0.6	1.1
Cc1cc(C)c(S(=O)(=O)n2c([N+](=O)[O-])cnc2C)cc1C	-2.5	3.2	10.8	-0.8	1.8
Cc1sc2ncnc(-n3cnc4ccccc43)c2c1C	83.2*	-2.7	-5.7	0.8	-2.1
Cc1ccc(S(=O)(=O)N2CCN(C(=O)C3CCN(C(=O)c4ccc(F)cc4)CC3)CC2)c(C)c1	21.9*	-1.8	-2.8	0.7	6.8
Cc1cc2c(cc1S(=O)(=O)C(C)CC(=O)NCc1ccco1)OCC(=O)N2 (configuration not stated)	6.1	-6.2	-12.4	-1.0	-2.9
